Drawing on PubChem BioAssay (NCATS), this text covers activity change, negative = inhibition, activity, negative = inhibition and Potency for 19 compounds.

The nature of experiment [1]: NFAT Signaling Pathway (AID 444).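 Further: carbachol stimulus at about its EC50 of 1 µM final; on the % scale 0 is the no-effect control and ±100 the full control effect.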 The following applies: Jurkat NFAT-bla M1, carbachol, beta-lactamase ratio, 5 h; at 17.2 µM (top of the series) unless noted. The method, boiled down: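 Jurkat cells with NFAT-driven β-lactamase reporter and co-expressed M1 receptor, stimulated with carbachol (final 1 uM, ~EC50), compound titration, 5 h at 37 °C. CCF4 loaded 1 h at RT; 460/530 nm ratio gave %activity and AC50.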

Experiment [2] is described as follows: Stat Signaling Pathway (AID 446).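 Further: ME-180 cervical cancer cells given 40 pM IL-6 alongside compound; SIE-controlled beta-lactamase reporter measured as 460/530 nm FRET emission ratio; on the % scale 0 is the no-effect control and ±100 the full control effect.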 Particulars: ME-180 (cervical carcinoma) SIE beta-lactamase reporter, IL-6 stimulated, 5 h; at 17.2 µM (top of the series) unless noted. The method, boiled down: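 Compound effects on IL-6-induced STAT reporter activity were measured in ME-180 cells. After overnight culture, cells were co-treated with 40 pM IL-6 for 5 hrs before beta-lactamase substrate loading at room temperature.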

In experiment [3] the target is Glucocorticoid receptor (Homo sapiens) (UniProt P04150). As to the kind of experiment: GR-GFP Redistribution (AID 450;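 active means compounds whose dose series gives a full or clear partial fitted curve of increased nuclear translocation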; further: potency means the concentration at half of the fitted maximal effect).
Chain of Glucocorticoid receptor (Homo sapiens) (P04150 whole entry, looked up): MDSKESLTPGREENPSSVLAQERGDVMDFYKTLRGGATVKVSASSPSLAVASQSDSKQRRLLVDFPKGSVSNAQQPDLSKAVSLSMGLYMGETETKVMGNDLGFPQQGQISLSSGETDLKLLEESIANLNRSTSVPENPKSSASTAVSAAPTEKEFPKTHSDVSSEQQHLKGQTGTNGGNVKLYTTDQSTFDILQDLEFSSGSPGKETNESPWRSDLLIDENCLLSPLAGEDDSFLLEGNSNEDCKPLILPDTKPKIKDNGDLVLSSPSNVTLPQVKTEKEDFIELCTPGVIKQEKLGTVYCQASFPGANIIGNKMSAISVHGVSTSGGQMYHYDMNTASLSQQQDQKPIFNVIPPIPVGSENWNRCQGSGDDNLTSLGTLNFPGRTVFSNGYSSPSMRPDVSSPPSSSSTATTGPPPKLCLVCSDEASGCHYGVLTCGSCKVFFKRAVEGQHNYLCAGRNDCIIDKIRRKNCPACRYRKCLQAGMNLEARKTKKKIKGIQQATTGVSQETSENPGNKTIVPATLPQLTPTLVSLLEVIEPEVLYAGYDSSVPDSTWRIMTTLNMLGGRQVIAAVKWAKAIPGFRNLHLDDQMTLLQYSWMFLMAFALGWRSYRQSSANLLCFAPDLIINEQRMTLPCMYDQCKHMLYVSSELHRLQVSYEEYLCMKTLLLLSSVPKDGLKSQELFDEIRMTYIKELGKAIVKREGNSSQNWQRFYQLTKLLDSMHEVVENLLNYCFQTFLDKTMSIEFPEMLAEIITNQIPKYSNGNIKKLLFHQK

Unmarked numbers belong to inactive results. Results filed as inconclusive are left out. Active and inactive are the calls of the source. Unless noted, the call rests on the fitted dose curve; in most records, active means well fitted curve in either direction with a large enough effect (not every such curve was filed as active); inconclusive means small, poorly fitted or top-dose-only effect, or another doubt; inactive means flat fitted curve, though single readings scatter.

For `COc1ccc(CC(=O)Nc2cccc(-c3nnc(-c4ccco4)o3)c2)cc1`, the activity change, negative = inhibition in experiment [1] was 29.9%. In addition, the activity, negative = inhibition in experiment [2] was -27.7%. Moreover, in experiment [3], the Potency is more than 20.6 µM.

Turning to `CCOC(=O)C1CCN(c2nc3ccccc3nc2C(C#N)C(=O)OC(C)C)CC1` (configuration not stated), the activity change, negative = inhibition in experiment [1] is 8.02%. The activity, negative = inhibition in experiment [2] was -8.74%. Further, the Potency in experiment [3] was more than 20.6 µM.

As for `COc1cccc(N2CCN(c3ncnc4c3[nH]c3ccccc34)CC2C)c1` (configuration not stated), the activity change, negative = inhibition in experiment [1] is -139% (active). In addition, the activity, negative = inhibition in experiment [2] is -104% (active). Besides, the Potency in experiment [3] is more than 20.6 µM.

Consider `CCN1CCc2c(C#N)c(N3CCCCC3)nc(N3CCOCC3)c2C1`, for which, in experiment [1], the activity change, negative = inhibition is -1.02%. In addition, the activity, negative = inhibition in experiment [2] is 18.4%. Further, the Potency in experiment [3] is more than 20.6 µM.

Regarding `CCCCC(=O)c1c(C)cc(C)[nH]c1=O`, the activity change, negative = inhibition in experiment [1] is 4.24%. Moreover, the activity, negative = inhibition in experiment [2] was 1.99%. Besides, the Potency in experiment [3] is more than 20.6 µM.

For the compound `Cc1cc(OCCN2CCCCC2)nc2ccccc12`, the activity change, negative = inhibition in experiment [1] is -29.3%. Besides, in experiment [2], the activity, negative = inhibition was 9.41%. In addition, in experiment [3], the Potency is more than 20.6 µM.

With `CCOc1cc2nc(-c3ccc(OC)c(OC)c3)nc(N3CCOCC3)c2cc1OC`, the activity change, negative = inhibition in experiment [1] is -10.2%. In addition, in experiment [2], the activity, negative = inhibition was -21.5%. For the same compound, the Potency in experiment [3] was more than 20.6 µM.

With `COc1cccc(-c2nc(NCc3ccco3)c3ccccc3n2)c1O`, the activity change, negative = inhibition in experiment [1] is 7.35%. Also, the activity, negative = inhibition in experiment [2] was -8.59%. For the same compound, the Potency in experiment [3] was more than 20.6 µM.

Take `Cn1c2ccccc2c2nn(-c3ccccc3)c(=O)cc21`: the activity change, negative = inhibition in experiment [1] was 2.73%. The activity, negative = inhibition in experiment [2] is 6.09%. Further, the Potency in experiment [3] was more than 20.6 µM.

Turning to `Cc1cc(C)n(S(=O)(=O)Cc2ccccc2)n1`, the activity change, negative = inhibition in experiment [1] is -1.74%. The activity, negative = inhibition in experiment [2] was 14.5%. In addition, the Potency in experiment [3] is more than 20.6 µM.

As for `CC1(C(=O)O)CCC(C(=O)NC2CCCCCC2)C1(C)C` (configuration not stated), the activity change, negative = inhibition in experiment [1] is -7.92%. Further, the activity, negative = inhibition in experiment [2] was 10.5%. The Potency in experiment [3] was more than 20.6 µM.

Regarding `COC(=O)c1ccn(C(=O)c2ccc(Cl)cc2)n1`, in experiment [1], the activity change, negative = inhibition is -8.81%. In addition, the activity, negative = inhibition in experiment [2] was -10.2%. For the same compound, the Potency in experiment [3] was more than 20.6 µM.

In the case of `CCCSc1nnc(NC(=O)Nc2ccccc2)s1`, the activity change, negative = inhibition in experiment [1] was -25.9%. Also, in experiment [2], the activity, negative = inhibition is -19.6%. Moreover, in experiment [3], the Potency is more than 20.6 µM.

In the case of `CC(C)Cc1nc(N2CCN(C(=O)C(C)C)CC2)c(C#N)c2c1CCC2`, the activity change, negative = inhibition in experiment [1] was -19.4%. Besides, the activity, negative = inhibition in experiment [2] is 7.39%. Besides, the Potency in experiment [3] is more than 20.6 µM.

For the compound `Cc1ccc(-c2nnc(-c3ccccc3)o2)cc1Br`, the activity change, negative = inhibition in experiment [1] is -13.3%. Moreover, the activity, negative = inhibition in experiment [2] was 27.2%. The Potency in experiment [3] was more than 20.6 µM.

Take `COc1cccc(-c2nnc3sc(-c4ccccc4)nn23)c1`: in experiment [1], the activity change, negative = inhibition was -8.12%. Also, the activity, negative = inhibition in experiment [2] is -8.55%. For the same compound, the Potency in experiment [3] was more than 20.6 µM.

In the case of `c1ccc(N2CCN(c3nc(-c4ccccn4)nc4ccccc34)CC2)cc1`, in experiment [1], the activity change, negative = inhibition was 0.815%. The activity, negative = inhibition in experiment [2] is -14.9%. In experiment [3], the Potency was more than 20.6 µM.

In the case of `COCCNc1cc(C)c(C#N)c2nc3ccccc3n12`, the activity change, negative = inhibition in experiment [1] was 12.9%. Also, the activity, negative = inhibition in experiment [2] is 4.06%. For the same compound, the Potency in experiment [3] is more than 20.6 µM.

For the compound `CCCOc1ccc(N2C(=O)C3ON(c4ccccc4)C(c4ccc(O)c(OC)c4)C3C2=O)cc1` (configuration not stated), in experiment [1], the activity change, negative = inhibition is 10.7%. The activity, negative = inhibition in experiment [2] was -20%. In addition, the Potency in experiment [3] was more than 20.6 µM.
